± gives the standard deviation of the averaged measurements.
Key:
Conditions in all cases: concentration: 10 µM; 24 h
HCC1569 [1] = assay: cell number relative to DMSO (% of DMSO); higher = more cells (less growth inhibition / toxicity)
In short: (§1)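 HCC1569 and TDF cells were seeded at 800 per well in 384-well plates in RPMI with 10% FBS and treated with compounds at 10 µM for 24 h at 37 °C, in triplicate. After fixation in 3.7% formaldehyde, cells were stained with a rabbit anti-H1.0 antibody, an AlexaFluor 647 secondary and DAPI, and six fields per well were imaged at ×10. H1.0 nuclear intensity or cell number is given as percent of the plate control, using the median of replicates, with HCC1569 values smoothed for positional effects.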

TDF [2] = assay: as above
In short: as §1

TDF [3] = assay: H1.0 immunofluorescence intensity relative to DMSO (% of DMSO); higher = stronger H1.0 induction, active = 120 or more
In short: as §1

HCC1569 [4] = assay: H1.0 immunofluorescence intensity relative to DMSO (% of DMSO); higher = stronger H1.0 induction, active = 140 or more
In short: as §1
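For H1.0 immunofluorescence intensity relative to DMSO in this document: TDF is a line of transformed human dermal fibroblasts of mesenchymal origin.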
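For cell number relative to DMSO in this document: TDF denotes transformed human dermal fibroblasts of mesenchymal origin.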

Compound | cell number (HCC1569 [1]) | cell number (TDF [2]) | H1.0 immunofluorescence intensity (TDF [3]) | H1.0 immunofluorescence intensity (HCC1569 [4])
O=C(NC1CCNCC1)c1[nH]ncc1NC(=O)c1c(Cl)cccc1Cl | 53.5 | 31.9 | 131 (active) | 117 (inactive)
Cl.c1ccc(CN2CCC3(CCCc4ccccc43)CC2)cc1 [L-687,384 hydrochloride] | 103 | 96 | 93.7 (inactive) | 103 (inactive)
O=C(C1CCCCC1)N1CC(=O)N2CCc3ccccc3C2C1 (configuration not stated) [Praziquantel] | 101 ± 4.6 | 103 ± 5.6 | 94.8 (inactive) | 106 (inactive)
CCCCCCCCCCCC=CCCCCCCC(=O)O [8(Z)-Eicosenoic acid] | 103 | 105 | 100 (inactive) | 103 (inactive)
O.Oc1cc(O)c2c(c1)OC(c1ccc(O)c(O)c1)C(O)C2 (single isomer, unassigned; (+)) [(+)-Catechin Hydrate] | 98.9 | 110 | 90.6 (inactive) | 91.7 (inactive)
CN(C)CCCC1(c2ccc(F)cc2)OCc2cc(C#N)ccc21 (configuration not stated) [Escitalopram] | 100 | 86.1 | 98 (inactive) | 93.5 (inactive)
N[C@@H](Cc1cc(I)c(Oc2cc(I)c(O)c(I)c2)c(I)c1)C(=O)O [L-thyroxine] | 103 | 89.5 | 97.6 (inactive) | 96.6 (inactive)
CCC(=O)c1ccc2c(c1)N(CCCN(C)C)c1ccccc1S2.Cl [Propionylpromazine hydrochloride] | 97.4 | 97.1 | 104 (inactive) | 117 (inactive)
Cn1c(=O)c2[nH]cnc2n(C)c1=O [Aminophylline] | 103 | 115 | 98.7 (inactive) | 96.4 (inactive)
CC(C)C(=O)Nc1ccc([N+](=O)[O-])c(C(F)(F)F)c1 [Flutamide] | 81.3 ± 22 | 66.1 ± 48 | 112 (inactive) | 135 (inactive)
C[C@H]1C[C@H]2[C@@H]3CCC4=CC(=O)C=C[C@]4(C)[C@@]3(F)[C@@H](O)C[C@]2(C)[C@@]1(O)C(=O)COP(=O)([O-])[O-].[Na+].[Na+] | 97.2 | 106 | 83.8 (inactive) | 111 (inactive)
CCCCCC=CCC=CCC=CCCCCCCC(=O)OC(COCCCCCCCCCCCCCCCC)COP(=O)([O-])OCC[N+](C)(C)C (configuration not stated) | 101 | 98.5 | 96.6 (inactive) | 96.9 (inactive)
C=CCc1ccccc1OCC(O)CNC(C)C.Cl (configuration not stated) [Alprenolol hydrochloride] | 96.8 | 91 | 103 (inactive) | 104 (inactive)
CCCOc1cc2c(cc1\C(C)=C/C=C/C(C)=C/C(=O)O)C(C)(C)CCC2(C)C | 97.9 | 107 | 90.3 (inactive) | 95.9 (inactive)
C=CC1CN2CCC1CC2C(O)c1ccnc2ccc(OC)cc12.C=CC1CN2CCC1CC2C(O)c1ccnc2ccc(OC)cc12.O=S(=O)(O)O (configuration not stated) [Quinidine sulfate] | 99 | 99.9 | 95.4 (inactive) | 112 (inactive)
NC(=O)c1ncn(C2OC(CO)C(O)C2O)n1 (configuration not stated) [Ribavirin] | 97.5 ± 3 | 105 ± 3.3 | 94.5 (inactive) | 112 (inactive)
CCCCS(=O)(=O)N[C@@H](Cc1ccc(OCCCCC2CCNCC2)cc1)C(=O)O.Cl.O | 99.8 | 102 | 97.7 (inactive) | 104 (inactive)
CC[C@H](C)[C@H](N)C(=O)N1CCC[C@H]1C(=O)N[C@H](C(=O)O)[C@@H](C)CC | 102 | 85.3 | 97.2 (inactive) | 103 (inactive)
Cc1cccc(C)c1OCC(C)N.Cl (configuration not stated) [Mexiletene hydrochloride] | 104 | 104 | 87.8 (inactive) | 94.3 (inactive)
CCCCS(=N)(=O)CCC(N)C(=O)O [L-Buthionine-sulfoximine] | 102 | 96.6 | 97.4 (inactive) | 95.6 (inactive)
CN1CCc2cccc3c2C1Cc1ccc(O)c(O)c1-3.Cl [(R)-(-)-Apomorphine.HCl] | 98.4 | 98.9 | 89.1 (inactive) | 103 (inactive)
Cc1cc(C)c(C=C2C(=O)Nc3ccccc32)[nH]1 [VEGF Receptor 2 Kinase Inhibitor III] | 100 | 105 | 91.1 (inactive) | 108 (inactive)
O=C1c2ccccc2-n2c1nc1ccccc1c2=O [Tryptanthrin] | 96.9 | 53.6 | 101 (inactive) | 93.6 (inactive)

Source: the supplement of paper PMC7156485
